From PubChem
PfGluPho inh = PfG6PD (Plasmodium falciparum) enzyme inhibition | 0.78% of 350,000 active | PfGluPho enzyme, NADPH resazurin-diaphorase fluorescence | inhibition, % at 20 µM;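 active = inhibition reaching at least a set limit at 20 µM in the primary screen, cut at about 59% in these data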;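 also: 0% = DMSO wells with substrate and 100% = DMSO wells lacking glucose-6-phosphate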
PRMT1 inh = PRMT1 (human) inhibition, primary screen. Q99873. recombinant PRMT1, activity-based probe fluorescence polarization. inhibition, % at 2.79 µM. 1.3% of 370,000 active;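 active = inhibition above about 21% made by adding two undisclosed values, limit read from the data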
M18AAP inhibitor = PfM18AAP enzyme inhibition; AID 1822; 1.2% of 290,000 active; inhibition, % at 7.35 µM; recombinant PfM18AAP, H-Glu-NHMec fluorogenic cleavage;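 active = inhibition above the campaign mean inhibition over all tested compounds plus 3 SD, cut at about 28% in these data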;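 also: 0% = plate median of test compound wells and 100% = 2 mM ZnCl2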
UHRF1 MBD2 ctr = blocks human UHRF1 binding to methylated DNA; Q96T88; UHRF1 binding to methylated oligo, TR-FRET; 0.75% of 370,000 active; inhibition, % at 4.4 µM; in the data active = inhibition above about 21%;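 also: UHRF1 SRA domain binding a hemimethylated CpG hairpin DNA probe; 0% = median of test compound wells and 100% = reference inhibitor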
MBD2 DNA inh = inhibitors of human MBD2 binding to methylated oligonucleotide. inhibition, % at 4.4 µM. TR-FRET. 0.31% of 370,000 active. AID 686964; in the data active = inhibition above about 13%
Target sequence (Q9UBB5 whole entry, looked up): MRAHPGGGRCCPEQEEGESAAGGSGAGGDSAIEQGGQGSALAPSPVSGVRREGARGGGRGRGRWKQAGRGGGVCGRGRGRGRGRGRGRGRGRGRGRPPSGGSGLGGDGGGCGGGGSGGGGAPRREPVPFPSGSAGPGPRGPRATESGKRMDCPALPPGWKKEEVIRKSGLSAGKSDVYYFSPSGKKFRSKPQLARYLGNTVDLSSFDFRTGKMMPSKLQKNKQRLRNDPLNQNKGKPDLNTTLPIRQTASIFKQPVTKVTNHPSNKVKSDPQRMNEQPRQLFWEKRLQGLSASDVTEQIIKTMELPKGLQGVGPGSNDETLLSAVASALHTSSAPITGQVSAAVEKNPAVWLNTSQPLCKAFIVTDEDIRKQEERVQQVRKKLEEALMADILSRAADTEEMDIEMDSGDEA
* = called active by the depositor; / = not tested or not shown. Only some compounds are listed: those with a hit (about 3.3% of all), similar ones and a draw of the others.

SMILES	PfGluPho inh	PRMT1 inh	M18AAP inhibitor	UHRF1 MBD2 ctr	MBD2 DNA inh
COCCN1Cc2cc(C(=O)OC)c3c(c2C1=O)c1cc(OC)ccc1n3S(=O)(=O)c1ccc(F)cc1	/	1.7	/	-4.8	1.8
Cc1occc1C(=O)Nc1sc2c(c1C(N)=O)CCCCC2	33.4	5.5	28.7*	-4.7	1.5
O=c1cc(-c2ccc(Cl)cc2)oc(=O)[nH]1	-10.4	0.6	-14.6	-1.5	1.0
O=C(CNC(=O)c1ccc(Cl)cc1)OCc1nc2ccccc2s1	14.9	2.0	-7.0	25.2*	3.9
COc1ccccc1NC(=O)Cc1nnc(SCC(=O)NC2=NCCS2)n1C	-16.7	-0.7	3.1	-2.3	-2.2
CCOc1ccc(S(=O)(=O)N2CCCC(C(=O)NCC3CCCO3)C2)cc1Cl (stereo not drawn)	-12.7	1.6	/	83.1*	-5.0
CC(C)OC(=O)CSc1nnc(-c2ccncc2)n1N	1.4	1.9	-11.9	1.1	3.4
CC(=O)Nc1cc(-c2ccc(F)cc2)[nH]n1	5.8	1.9	5.7	1.0	0.7
O=C(Cc1cccs1)N(Cc1ccco1)C1(C(=O)NC2CCCCC2)CCCCC1	-2.6	-1.0	12.6	-2.0	-6.3
O=C(O)c1cc(N/N=C/c2ccc(N3CCOCC3)s2)ccc1Cl	19.2	32.9*	19.1	93.2*	43.3*
Cc1cc(C)n(-c2ccc3nnc(C)n3n2)n1	-14.0	4.2	-0.4	23.9*	6.8
COc1ccccc1-c1nnc2n1N=C(c1ccc(O)c(O)c1)CS2	-38.0	/	69.4*	/	/
COc1cc(/C=N/NC(=O)CSc2cc(C)c(Br)cc2C)ccc1O	-5.3	0.6	-6.9	0.4	1.3
CCCCN1C(=O)N2Cc3cc(OC)ccc3C2CS1(=O)=O (stereo not drawn)	/	0.3	/	-1.8	-6.3
COc1ccccc1CNC(=O)COC(=O)c1cc(-c2ccco2)nc2ccccc12	-1.8	14.1	-50.0	31.4*	19.6*
COc1cc2c(cc1OC)C(C(=O)N(C)Cc1ccccc1)C(c1cccnc1)N(C)C2=O (stereo not drawn)	-9.1	0.4	-11.1	38.2*	3.5
O=C(O)CCc1ccc(-c2ccccc2)o1	66.1*	19.7	-57.1	0.6	1.3
O=C(CSc1nc2ccccc2s1)N1CCCCC1	35.1	5.5	-13.0	41.6*	-5.0
O=C(CCS(=O)(=O)c1ccc(Br)cc1)N1CCN(c2ccc(Cl)cc2)CC1	0.3	-2.9	3.4	-2.3	-0.8
O=C(Nc1cccc2nsnc12)c1cccnc1	4.7	2.8	-3.5	55.1*	0.8
Cc1ccc(NCC(=O)c2ccc([N+](=O)[O-])cc2)cc1	44.6	/	20.4	/	/
C[C@H]1[C@@H](OC(=O)Nc2ccc(Br)cc2)CC[C@@]23CCCN2C(=O)CCC[C@@H]13	/	-3.7	/	-1.8	3.2
CCCNC(=O)c1cc2c(c(-c3cccc(-c4cc5ccccc5o4)c3)n1)[C@@H](CCO)N(C(=O)NC(C)C)C2	/	0.7	/	27.7*	-5.3
COc1ccc(NS(=O)(=O)c2cccc(C(=O)NCc3ccccn3)c2)cc1	-8.0	1.1	/	-1.0	2.8
CC(=O)N1N=C(c2ccco2)CC1c1ccc(Cl)o1 (stereo not drawn)	7.5	10.7	2.7	32.9*	6.5
SMILES	PfGluPho inh	PRMT1 inh	M18AAP inhibitor	UHRF1 MBD2 ctr	MBD2 DNA inh
CC1=C(C(=O)OCC(C)C)C(c2cc3c(cc2Br)OCO3)NC(=O)N1C (stereo not drawn)	-11.4	0.0	4.4	-2.6	4.0
Nc1ccc(C(=O)OCC(=O)Nc2cc([N+](=O)[O-])ccc2F)cc1	1.5	0.9	0.9	42.5*	-3.5
Cc1cc(SCCC(=O)O)nc2ccccc12	-11.7	-4.8	29.5*	-0.5	-4.4
CCOc1ccc(-n2cc(-c3ccccc3)c3c(SC(C)C(=O)OC)ncnc32)cc1 (stereo not drawn)	-0.7	-1.6	-6.6	22.4*	4.9
O=[N+]([O-])c1ccc(N2CCN(c3ccccc3Cl)CC2)cn1	-10.9	-5.2	31.8*	-3.2	-7.7
CCOCc1nnc(NC(=O)CS(=O)(=O)c2ccc(C)cc2)s1	-10.8	3.2	4.2	25.8*	-0.5
CCCC#Cc1ccc2c(c1)O[C@@H](CN(C)Cc1ccc3c(c1)OCO3)[C@H](C)CN([C@@H](C)CO)S2(=O)=O	45.4	3.1	/	20.8*	11.9
CCc1nc2c(c(=O)c3ccccc3n2C)c(=O)n1C1CCCCCC1	-7.2	0.8	0.6	59.4*	1.2
CCc1ccccc1NC(=O)CNCC(=O)Nc1ccccc1CC	8.5	-0.6	8.2	-1.6	1.3
O=C(Nc1ccc(S(=O)(=O)NC2=NCCCCC2)cc1)c1ccc([N+](=O)[O-])s1	18.8	4.8	/	-1.7	0.5
Cc1ccc(S(=O)(=O)/N=C2\C=C(NS(=O)(=O)c3ccccc3)C(=O)c3ccccc32)cc1	13.6	-1.4	/	-5.5	-21.4
CC(=O)c1ccc(NC(=S)N2CCN(c3cccc(Cl)c3)CC2)cc1	10.3	-0.8	8.5	-0.2	-1.4
